Here are results for ten compounds from PubChem BioAssay.

A short description of assay [1]: reducers of endogenous Her2 protein level, primary screen, SKBR3 breast tumor cells, AlphaScreen, ATP viability (AID 461;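 active means Her2 level under about 52% in both replicate screens, with viability over 70% of control, limit read from the data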;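 on Her2 level: lower value means less Her2 protein in the cells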;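 on viability: percent of carrier control wells set as 100% viability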). The following applies: 18-24 h, measured here: SKBR3 viability, ATP luminescence, at 10 µM.
Assay [2] addresses Receptor tyrosine-protein kinase erbB-2 (Homo sapiens) (UniProt P04626). Described as above. To be noted: 18-24 h, at 10 µM, stronger effect = lower value.
Assay [3] in a line: SK-BR-3 cell growth inhibitors, pilot screen, 24 h, human (AID 572;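 active means viability at or below 10% of carrier control in both of two separate runs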;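 further: compound exposure lasted between 18 and 24 h rather than exactly 24 h; 100% = carrier-treated control wells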). The following applies: SK-BR-3 viability, CellTiter-Glo luminescence, at 10 µM, stronger effect = lower value.
Assay [4] can be described thus: HUVEC growth inhibition – cell-based, human, primary screen (AID 575).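 Further: 100% = median of untreated cell wells with 0.1% DMSO on each plate.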 To be noted: HUVEC proliferation, CellTiter-Glo luminescence, 72 h; at 10 µM; stronger effect = lower value.
The nature of assay [5]: growth inhibitors of H69AR lung tumor, primary screen, human, duplicate replicates (AID 580;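 active means viability at or under a set limit in both replicates, limit being median viability minus 3 SD, cut at about 48% in these data, passing the limit was not always enough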;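 further: 100% = mean luminescence of untreated wells and 0% = no signal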). The following applies: H69AR lung tumor cells viability, ATP luminescence, 72 h; at 10 µM; stronger effect = lower value.
A short description of assay [6]: reversal of MRP1-mediated doxorubicin resistance, pilot screen, H69AR cells, doxorubicin co-treatment (AID 601;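 active means viability loss from added drug above about 55%, and viability with drug at most 40%, in both replicates, limit read from the data, passing the limit was not always enough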). To be noted: CellTiter-Glo, 72 h, at 10 µM; for differential viability (reversal): stronger effect = higher value.
The nature of assay [7]: 384-well plate pilot, post-Golgi transport modulator project, inhibition of yeast transport mutant growth (AID 636; in the data active means inhibition above about 31%). The following applies: absorbance 615 nm, about 18 h, stronger effect = higher value.
A short description of assay [8]: growth suppression of yeast trafficking mutant, preliminary HTS, modulators of trafficking downstream of Golgi apparatus project, 1536-format plate, OD 615 nm (AID 637; in the data active means inhibition above about 30%). To be noted: yeast transport mutant growth, absorbance 615 nm, 18 h; stronger effect = higher value.
The nature of assay [9]: OD615 S. cerevisiae growth inhibition, permissive medium, pilot counter-assay, permissive growth control for S. cerevisiae lifespan shortening project (AID 705;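 active means growth inhibition above 25% in both replicates, a cutoff set 3 SD above the mean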). To be noted: OD615, 24 h, at 10 µM, stronger effect = higher value.
Assay [10] in a line: Restrictive medium S. cerevisiae growth inhibition, OD615, pilot screen of yeast lifespan reduction project, restrictive growth control (AID 706;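 active means growth inhibition above a set limit, 3 SD over mean compound inhibition, in both replicates, cut at about 43% in these data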;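 further: modified DeaD lifespan yeast strain shifted to restrictive glucose medium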). The following applies: OD615, 48 h, at 10 µM, stronger effect = higher value.
Assay [11] is described as follows: viability gain of MRP-1-high H69AR cells under doxorubicin, pilot screen, MRP-1 activator project, CellTiter-Glo, duplicate (AID 807;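 active means viability increase at or above a cutoff of the median across tested compounds plus 3 SD, cut at about 8.5% in these data, passing the limit was not always enough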;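 further: compound pretreatment 18-22 h then 72 h combined with doxorubicin; 0% = doxorubicin alone and 100% = vehicle without doxorubicin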). The following applies: H69AR viability with doxorubicin, CellTiter-Glo luminescence; at 10 µM; stronger effect = higher value.
Assay [12] can be described thus: growth suppression of beta-catenin knockout HCT116, pilot screen, human colon tumor cells (AID 823;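 active means cell viability at or below a set limit in both duplicate runs, the limit being the all-compound median minus 4 SD, cut at about 23% in these data, passing the limit was not always enough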;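 further: 0% = wells killed by 20 µM Hyamine and 100% = untreated DMSO cell wells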). The following applies: CellTiter-Glo, 60 h, at 10 µM, stronger effect = lower value.
Assay [13] in a line: growth suppression of PTEN-deleted HCT116, pilot screen, cell-based, HCT116 clonal line, CellTiter-Glo (AID 824;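 active means viability at or below 27.92% in each of two runs, the all-compound median minus 4 SD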;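 further: 0% = 20 µM Hyamine control and 100% = vehicle cell control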). The following applies: 60 h, at 10 µM, stronger effect = lower value.
Assay [14] is described as follows: inhibitors of the yeast RAM network, pilot screen, dse1pr::URA3 reporter, 5-FOA selection (AID 869;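 active means inhibition over a set limit, the all-compound mean plus 3 SD, in both replicate runs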;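 further: 0% = DMSO wells with no growth and 100% = 10 µM 1-NA-PP1 with full growth; RAM network block rescues cells from 5-FOA so hits raise OD615 growth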). To be noted: S. cerevisiae dse1pr::URA3 5-FOA growth, OD615, 2 d; at 10 µM; stronger effect = higher value; strain carries analog-sensitive mutant Cbk1 kinase.
Assay [15] is described as follows: RAM signaling pathway blockade in yeast – S. cerevisiae, Pdr1DBD-CYC8 efflux-inhibited sensitized strain, primary screen (AID 1298;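 active means RAM network inhibition above 8.4% in each of two replicates, 3 SD over the compound average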;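 further: 0% = DMSO untreated cells without growth and 100% = 10 µM 1-NA-PP1 full growth; higher means more yeast growth rescued from 5-FOA killing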). The following applies: S. cerevisiae cbk1-as DSE1-URA3 strain, 5-FOA growth OD615, 2 d; at 50 µM; stronger effect = higher value.
[16] abbreviates: H69AR cells + 2 uM doxorubicin, measured here: viability with 2 uM doxorubicin, stronger effect = lower value.
The mark [17] stands for this setting: H69AR cells, compound alone cytotoxicity.

Inconclusive results are not listed. Activity calls are given as the source filed them.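 How the source made its calls, unless noted: active means viability at or below 30% in both replicate assays; inconclusive means viability at or below 30% in just one of the two assays; inactive means the rest.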

Receptor tyrosine-protein kinase erbB-2 (Homo sapiens), sequence (P04626 whole entry, looked up): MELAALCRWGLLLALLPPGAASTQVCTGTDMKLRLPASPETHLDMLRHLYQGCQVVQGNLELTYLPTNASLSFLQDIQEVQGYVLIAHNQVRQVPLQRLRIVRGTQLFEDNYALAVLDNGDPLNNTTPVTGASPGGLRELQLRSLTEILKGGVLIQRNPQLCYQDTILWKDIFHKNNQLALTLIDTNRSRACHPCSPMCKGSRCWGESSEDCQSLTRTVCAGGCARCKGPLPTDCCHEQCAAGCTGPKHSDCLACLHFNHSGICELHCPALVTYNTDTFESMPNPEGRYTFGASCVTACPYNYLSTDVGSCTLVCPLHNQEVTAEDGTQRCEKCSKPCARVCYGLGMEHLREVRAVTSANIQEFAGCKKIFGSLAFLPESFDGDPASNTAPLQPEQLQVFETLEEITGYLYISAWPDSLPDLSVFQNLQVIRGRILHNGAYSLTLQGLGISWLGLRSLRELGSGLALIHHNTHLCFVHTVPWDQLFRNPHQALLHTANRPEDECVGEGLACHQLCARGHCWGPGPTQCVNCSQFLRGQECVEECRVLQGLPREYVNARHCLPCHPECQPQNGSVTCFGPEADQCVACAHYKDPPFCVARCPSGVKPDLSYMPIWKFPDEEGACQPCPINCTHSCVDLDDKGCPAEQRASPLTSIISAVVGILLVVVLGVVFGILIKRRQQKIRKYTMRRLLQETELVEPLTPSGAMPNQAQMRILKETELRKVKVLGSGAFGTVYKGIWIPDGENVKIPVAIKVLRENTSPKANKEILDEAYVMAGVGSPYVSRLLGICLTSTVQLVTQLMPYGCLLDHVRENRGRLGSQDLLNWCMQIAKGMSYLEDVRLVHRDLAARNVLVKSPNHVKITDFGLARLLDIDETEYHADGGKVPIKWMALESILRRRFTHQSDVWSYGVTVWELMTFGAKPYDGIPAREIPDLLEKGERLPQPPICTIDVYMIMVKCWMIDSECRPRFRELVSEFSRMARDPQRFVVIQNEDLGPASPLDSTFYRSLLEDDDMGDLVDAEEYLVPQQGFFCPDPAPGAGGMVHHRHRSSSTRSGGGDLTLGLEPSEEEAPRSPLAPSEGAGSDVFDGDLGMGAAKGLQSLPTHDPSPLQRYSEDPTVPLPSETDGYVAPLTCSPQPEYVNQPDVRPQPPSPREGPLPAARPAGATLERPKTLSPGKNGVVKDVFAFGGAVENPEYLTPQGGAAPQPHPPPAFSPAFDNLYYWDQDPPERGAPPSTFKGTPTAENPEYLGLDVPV

On to `COC(=O)CSC1=NS(=O)(=O)c2ccccc21`, for which the viability is 143% in [1]; 143% (inactive) in assay [3]; 60% (inactive) in assay [4]; 62.6% (inactive) in [5]; 89.3% in assay [6] (setting [16]); 62.6% in assay [6] (setting [17]). Also, the viability in assay [12] was 99.4% (inactive); in [13] it was 96.4% (inactive). The Her2 level in [2] was 92% (inactive). For the same compound, the differential viability (reversal) in assay [6] (H69AR cells + 2 uM doxorubicin) was -26.7% (inactive). Besides, the inhibition is -7.43% (inactive) in assay [7], -2.3% (inactive) in [8] and -0.34% (inactive) in assay [14]. Moreover, the growth inhibition in [9] is 94.3% (active); in [10], 98.3% (active). The viability increase in assay [11] was -0.32% (inactive). The RAM network inhibition in assay [15] is -1.77% (inactive).
Take `CCOC(=O)c1sc(NC(=O)c2noc3c2CCCC3)c(C(=O)OCC)c1C`: the viability was 69.5% in [1]; 69.5% (inactive) in assay [3]; 85% (inactive) in [4]; 67.8% (inactive) in assay [5]; 81% in assay [6] (setting [16]); 67.8% in assay [6] (setting [17]). Moreover, the viability in [12] was 55.2% (inactive); in [13], 55.8% (inactive). The Her2 level in assay [2] was 83% (inactive). In assay [6] (H69AR cells + 2 uM doxorubicin), the differential viability (reversal) is -13.2% (inactive). Besides, the inhibition was 1.41% (inactive) in assay [7], -4.17% (inactive) in assay [8] and 0.47% (inactive) in assay [14]. Moreover, the results for the growth inhibition in assay [9] and in [10] were -0.315% (inactive) and -5.25% (inactive), respectively. In addition, in assay [11], the viability increase is -3.88% (inactive). In [15], the RAM network inhibition is 2.96% (inactive).
Turning to `CCOC(=O)c1sc2nc(NC(=O)C(C)(C)C)sc2c1C`, the viability is 104% in assay [1]; 104% (inactive) in assay [3]; 62.8% (inactive) in assay [4]; 79.3% (inactive) in assay [5]; 67.5% in [6] (setting [16]); 79.3% in assay [6] (setting [17]). The viability is 74.5% (inactive) in assay [12] and 74% (inactive) in assay [13]. Also, the Her2 level in [2] was 75.5% (inactive). The differential viability (reversal) in [6] (H69AR cells + 2 uM doxorubicin) is 11.9% (inactive). Besides, the results for the inhibition in assay [7], in assay [8] and in assay [14] were -3.73% (inactive), -4.59% (inactive) and -0.52% (inactive), respectively. Besides, the growth inhibition in [9] was -1.74% (inactive); in assay [10], 5.62% (inactive). Also, the viability increase in assay [11] was -4.43% (inactive). The RAM network inhibition in assay [15] is 3.13% (inactive).
As for `O=C(Nc1ccc(Cl)cn1)c1cccnc1`, the viability in [1] is 104%; in [3] it was 104% (inactive); in [4] it was 81.6% (inactive); in assay [5], 70.1% (inactive); in assay [6] (setting [16]), 87.6%; in [6] (setting [17]), 70.1%. Moreover, the viability in [12] is 63% (inactive); in assay [13], 62% (inactive). Further, the Her2 level in assay [2] was 112% (inactive). For the same compound, the differential viability (reversal) in assay [6] (H69AR cells + 2 uM doxorubicin) was -17.4% (inactive). The inhibition was -0.52% (inactive) in assay [7], -6.56% (inactive) in assay [8] and 1.56% (inactive) in assay [14]. Besides, the growth inhibition in assay [9] was -8.23% (inactive); in assay [10], -14.8% (inactive). In assay [11], the viability increase is -4.65% (inactive). For the same compound, in [15], the RAM network inhibition was -0.47% (inactive).
As for `Cc1nnc(NC(=O)CSc2nc3c(c(=O)n2C)SC(C)C3)s1` (stereo not given), the viability was 89% in [1]; 89% (inactive) in assay [3]; 79.4% (inactive) in assay [4]; 84.8% (inactive) in [5]; 80% in assay [6] (setting [16]); 84.8% in assay [6] (setting [17]). Also, the viability in assay [12] was 104% (inactive); in [13], 99.6% (inactive). In assay [2], the Her2 level is 80% (inactive). For the same compound, in [6] (H69AR cells + 2 uM doxorubicin), the differential viability (reversal) was 4.81% (inactive). In addition, the inhibition in assay [7] was -6.27% (inactive); in assay [8], 4.17% (inactive); in [14], 2.09% (inactive). The growth inhibition in [9] is -11.1% (inactive); in assay [10], -18.2% (inactive). Also, in assay [11], the viability increase was 0.31% (inactive). In addition, the RAM network inhibition in assay [15] is 9.95% (inactive).
Regarding `CSCCC(N=CC1=C(O)CC(C)(C)CC1=O)C(=O)O` (stereo not given), the viability in assay [1] was 100%; in [3] it was 100% (inactive); in [4], 99.4% (inactive); in [5], 87.2% (inactive); in assay [6] (setting [16]), 89.3%; in assay [6] (setting [17]) it was 87.2%. The viability in assay [12] was 93.9% (inactive); in assay [13], 99.9% (inactive). Besides, in assay [2], the Her2 level was 139% (inactive). For the same compound, in assay [6] (H69AR cells + 2 uM doxorubicin), the differential viability (reversal) is -2.07% (inactive). Also, the inhibition in [7] is -3.21% (inactive); in assay [8] it was -6% (inactive); in [14], 0.65% (inactive). Moreover, the growth inhibition in assay [9] was 1.4% (inactive); in assay [10], 1.57% (inactive). Also, in [11], the viability increase is 0.34% (inactive). Besides, the RAM network inhibition in [15] was 4.91% (inactive).
Regarding `Nc1nc2n(n1)C(c1cccc(Br)c1)CC(c1ccc(F)cc1)N2` (stereo not given), the viability was 85% in [1]; 85% (inactive) in assay [3]; 98.8% (inactive) in assay [4]; 111% (inactive) in [5]; 117% in assay [6] (setting [16]); 111% in assay [6] (setting [17]). For the same compound, the viability in assay [12] and in assay [13] was 89.3% (inactive) each time. Further, the Her2 level in [2] was 109% (inactive). The differential viability (reversal) in [6] (H69AR cells + 2 uM doxorubicin) is -6.81% (inactive). Moreover, the inhibition in assay [7] was -1.03% (inactive); in [8] it was -6.5% (inactive); in [14], 0.875% (inactive). In addition, the growth inhibition is 2.49% (inactive) in [9] and 11.9% (inactive) in [10]. Further, the viability increase in assay [11] is 0.72% (inactive). Besides, in [15], the RAM network inhibition was 2.61% (inactive).
As for `O=C(c1cnc2n(c1=O)CCS2)N1CCc2ccccc21`, the viability in [1] was 99.5%; in assay [3] it was 99.5% (inactive); in assay [4], 96% (inactive); in [5] it was 101% (inactive); in [6] (setting [16]), 98.1%; in assay [6] (setting [17]), 101%. In addition, the viability in assay [12] was 97% (inactive); in assay [13] it was 102% (inactive). Moreover, in assay [2], the Her2 level was 83% (inactive). Also, the differential viability (reversal) in [6] (H69AR cells + 2 uM doxorubicin) is 3.18% (inactive). Moreover, the inhibition in [7] was -2.13% (inactive); in assay [8], 0.16% (inactive); in [14], 1.24% (inactive). Moreover, the growth inhibition was -3.25% (inactive) in assay [9] and -7.63% (inactive) in assay [10]. The viability increase in [11] is 0.01% (inactive). In addition, in [15], the RAM network inhibition is -0.32% (inactive).
Consider `N#Cc1cc2c(nc1SCC(=O)N1CCCCC1)CCCC2`, for which the viability is 85% in assay [1]; 85% (inactive) in assay [3]; 88.3% (inactive) in [4]; 87.6% (inactive) in [5]; 86.4% in assay [6] (setting [16]); 87.6% in assay [6] (setting [17]). Moreover, the values for the viability in assay [12] and in assay [13] were 93% (inactive) and 91.3% (inactive), respectively. In assay [2], the Her2 level was 130% (inactive). Moreover, in assay [6] (H69AR cells + 2 uM doxorubicin), the differential viability (reversal) was 1.21% (inactive). The inhibition in assay [7] is 3.51% (inactive); in assay [8], -6.67% (inactive); in assay [14] it was 3.67% (inactive). In addition, the figures for the growth inhibition in assay [9] and in assay [10] were -16.8% (inactive) and -1.56% (inactive), respectively. Besides, in assay [11], the viability increase is -1.73% (inactive). The RAM network inhibition in assay [15] was 2.13% (inactive).
Consider `CN(C(=O)c1ccco1)c1nnc(C23CC4CC(CC(C4)C2)C3)s1`, for which the viability in assay [1] is 86%; in [3], 86% (inactive); in assay [4], 60.3% (inactive); in [5] it was 75.9% (inactive); in assay [6] (setting [16]) it was 76.5%; in assay [6] (setting [17]), 75.9%. Besides, the viability is 79.5% (inactive) in assay [12] and 66% (inactive) in assay [13]. Besides, the Her2 level in assay [2] is 87% (inactive). Further, the differential viability (reversal) in assay [6] (H69AR cells + 2 uM doxorubicin) was -0.595% (inactive). For the same compound, the results for the inhibition in [7], in [8] and in [14] were -3.73% (inactive), -0.83% (inactive) and 0.17% (inactive), respectively. The growth inhibition in [9] was -8.84% (inactive); in assay [10], -8.94% (inactive). Moreover, in assay [11], the viability increase was -7.07% (inactive). The RAM network inhibition in assay [15] was 5.35% (inactive).
